A short description of assay [1]: qHTS for Activators of p53 Stress Response Pathway screened against the NCATS CANVASS Library (AID 1347388). Summed up: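 p53RE-bla HCT-116 cells (4000/well) were pre-incubated for 5 h, then treated with compound (11 points) for 16 h at 37C. After 2 h with CCF4, the 460/530 nm ratio gave reporter activation; CellTiter-Glo measured viability.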
Assay [2] can be described thus: qHTS assay for small molecule disruptors of mitochondrial membrane potential screened against the NCATS CANVASS Library (AID 1347389). Further: series mostly up to about 46 µM; nearly all actives have a fitted effect of over 60% in size. Summed up: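 HepG2 cells (2,000/well) plated overnight, then exposed to compounds in 11-point qHTS series for 1 h at 37C before 30 min Mito-MPS dye; depolarization read as fall in red aggregate (590 nm) to green monomer (535 nm) fluorescence.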

Assay [3] is described as follows: qHTS for activators of Nrf2/ARE signaling pathway screened against the NCATS CANVASS Library (AID 1347391). Further: nearly all actives have a fitted effect of over 60% in size. Further: potency means the concentration at half of the fitted maximal effect. In short, it runs like this:
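ARE-bla HepG2 beta-lactamase reporter cells exposed to compounds for 16 h at 37C; CCF4 substrate 2 h, fluorescence at ex 405 nm, em 460/530 nm. Viability by CellTiter-Glo luminescence.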

A short description of assay [4]: qHTS for activators of dead-cell proteases activity screened against the NCATS CANVASS Library (AID 1347392).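 Further: luminescence from protease leaking out of membrane-damaged cells cleaving impermeant substrate; rising signal means more cytotoxicity.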 Summed up: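 HepG2 cells, 2000/well, attached 18 h at 37C, then exposed to compounds (11-point qHTS) for 5 h. Dead-cell protease release read as luminescence from cell-impermeant AAF-aminoluciferin substrate after 15 min at room temperature.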
Assay [5] is described as follows: qHTS for inhibitors of ER calcium dysfunction: SERCaMP assay screened against the NCATS CANVASS Library (AID 1347393). Further: nearly all actives have a fitted effect of over 40% in size. Further: potency means the concentration at half of the fitted maximal effect. In short, it runs like this: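 SH-SY5Y GLuc-SERCaMP, 1000 cells/well, 4 h attach; cpd 16 h, 37C/5% CO2; thapsigargin (added as 6x 600 nM) 4 h; coelenterazine; luminescence. Reduced reporter release = ER Ca stabilization.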
The nature of assay [6]: Vero-766 cells viability qHTS against the NCATS CANVASS Library: Counterscreen for Zika virus inhibition assay (AID 1347394). Further: series mostly up to about 46 µM; nearly all actives have a fitted effect of over 60% in size. Summed up: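 Uninfected Vero 766 (African green monkey) cells, 1000/well, attached overnight, then exposed 72 h at 37C to compounds (11-point qHTS). Viability read by CellTiter-Glo luminescence; media-only wells served as 100% inhibition.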
Assay [7] in a line: qHTS for inhibitors of Wild type Zika virus screened against the NCATS CANVASS Library (AID 1347396).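 Further: ATP luminescence of surviving cells so rescue from viral cell killing; series mostly up to about 46 µM.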 In short, it runs like this: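 Luminescent CellTiter Glo read-out of virus-induced cytotoxicity, 72 h post-infection, in Vero 766 cells. Compounds were tested at 11 concentrations; uninfected, vehicle-treated wells defined 100% inhibition.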
The nature of assay [8]: Viability qHTS for inhibitors of the SERCaMP assay screened against the NCATS CANVASS Library (AID 1347400). Further: series mostly up to about 92 µM; nearly all actives have a fitted effect of over 70% in size. Summed up:
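SH-SY5Y-GLuc SERCaMP MJH297-derived cells, 1000/well, plated 4 h, then exposed to compounds in an 11-point qHTS series for 48 h at 37C. Viability read as CellTiter-Glo luminescence.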

A short description of assay [9]: Redox Reaction Profiling qHTS: Assay Interference Panel against the NCATS CANVASS Library (AID 1347401). In short, it runs like this:
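Compounds in 11-point series incubated with 5 uM resazurin and 200 uM DTT in 50 mM HEPES pH 7.3, 50 mM NaCl. Resorufin fluorescence (Ex 525/Em 598) read before and after 15 min in the dark.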

Assay [10] in a line: Secretion counterscreen for inhibitors of the SERCaMP assay screened against the NCATS CANVASS Library (AID 1347390).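 Further: light from luciferase secreted into medium read as a measure of general secretion; series mostly up to about 77 µM.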 An excerpt: Natural products and their derivatives continue to be wellsprings of nascent therapeutic potential. However, many laboratories have limited resources for biological evaluation, leaving their previously isolated or synthesized compounds largely or completely untested. To address this issue, the Canvass library of natural products was assembled (https://tripod.nih.gov/canvass), in collaboration with academic and industry researchers, for quantitative high-throughput screening (qHTS) across a diverse set of cell-based and biochemical assays. The pure (>85% purity by liquid chromatography/mass spectrometry [LC/MS]) Canvass library of 346 natural products were submitted by 45 academic laboratories and companies around the world. We collected pure natural products to circumvent deconvolution and structure elucidation due to time and resource limitations. The library was formatted into 1536-well plates and evaluated in 50 qHTS (in an 11-pnt concentration series) bioassays with broad scope of disease-relevant mechanisms. The resulting data set from 50 different assays was then systematically analyzed to identify overall trends and specific natural products with interesting biological activities. Reported herein are the results of each individual qHTS and their corresponding assay protocol. Compounds that interfere with the secretory pathway can show activity in the SERCaMP assay. This type of false positive is identified using a constitutively secreted GLuc reporter. National Center for Advancing Translational Sciences (NCAwsTS), Rockville, MD National Institute of Health (NIH), Bethesda, Maryland
SERCaMP secretion assay protocol: 1. In a white-solid bottom 1536-well tissue culture plate (Corning 7494), 5 uL of SH-SY5Y-GLuc STOP cells were dispensed using a Multidrop Combi (Thermo Fisher Scientific) at a final concentration of 1000 cells / well. 2. […] Luminescence signal was obtained via the ViewLux plate reader (Perkin Elmer) using the clear emission filter and 1x binning, 5 seconds exposure settings.

Records with an inconclusive call do not appear. Calls of active or inactive are those of the source. The call rests on the fitted dose curve; in most records, active means well fitted curve in the direction sought with a large enough effect; inconclusive means small, poorly fitted or top-dose-only effect, or another doubt; inactive means no such curve, though single readings can be large; an effect the other way counts as inactive or inconclusive.

For the compound `O=C(/C=C/C=C/c1ccc2c(c1)OCO2)N1CCCCC1`, the result in assay [1], in assay [2], in assay [4], in [6], in assay [7] and in assay [8] was inactive. Besides, the outcome in assay [9] was inactive. Moreover, in [3], the Potency entry is “inactive”. Further, in assay [5], the Potency is 60.5 µM (active).

As to `CC(C)c1ccc2c(c1)CCC1[C@](C)(C(=O)O)CCC[C@]21C` (some centres undefined), the call in [1], in [2], in assay [10], in [4], in assay [6] and in [7] was inactive. The outcome in assay [8] and in [9] was inactive. The Potency result in [5] was “inactive”.

As to `C/C(=C\CC/C(C)=C/CC[C@]1(C)CCc2cc(O)cc(C)c2O1)CC/C=C(\C)C(=O)O`, the compound was classed as inactive in [2], in [10], in [4], in [8] and in assay [9]. Moreover, the Potency entry in [3] and in assay [5] was “inactive” throughout.

For the compound `CC(=O)O[C@H]1C[C@@]2(C)[C@@H](CC[C@H]3[C@@]4(C)C=CC(=O)[C@@H](C)[C@@H]4[C@H](OC(C)=O)C(=O)[C@@]32C)/C1=C(\CCC=C(C)C)C(=O)O`, the compound was classed as inactive in assay [1], in [2], in assay [10], in assay [4], in [6] and in assay [8]. Moreover, the result in assay [9] was inactive. Also, the Potency was 20.9 µM (active) in assay [3] and 30.5 µM (active) in assay [5].
